DAX1 inh-1 = inhibits human nuclear receptor DAX1; 0.99% of 340,000 active; inhibition, % at 6.75 µM; P51843; HEK293 Gal4-DAX1 luciferase reporter, luminescence;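 active = inhibition above the mean over all tested compounds plus 3 SD, cut at about 4.2% in these data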;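 note: 0% = DAX1-transfected cells with DMSO and 100% = empty-vector control cells with DMSO; inhibition shows as a rise in luminescence from relieved DAX1 repression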
Target sequence (P51843 207-470 limits assumed): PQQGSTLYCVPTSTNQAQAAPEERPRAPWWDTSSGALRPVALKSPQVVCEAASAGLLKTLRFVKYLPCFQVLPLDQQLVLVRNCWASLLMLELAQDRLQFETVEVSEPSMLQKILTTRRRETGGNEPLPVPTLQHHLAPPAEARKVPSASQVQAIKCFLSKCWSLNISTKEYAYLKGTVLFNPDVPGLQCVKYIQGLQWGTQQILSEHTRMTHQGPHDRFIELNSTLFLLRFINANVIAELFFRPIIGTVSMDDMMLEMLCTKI
hcDAF12 agonist = activators of H. contortus DAF-12 nuclear receptor. 1.4% of 370,000 active. activation, % at 6.8 µM. HEK293 hcDAF-12 lit1-tk-luc reporter, luminescence; 0% DMSO, 100% Δ7-dafachronic acid;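 active = activation above the mean of all tested compounds plus 3 SD, cut at about 5.5% in these data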;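 note: 100% = response to 3 µM Δ7-dafachronic acid high control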
ssDAF12 agonist = activates DAF-12 receptor from parasite S. stercoralis; HEK293 ssDAF-12/GRIP1 lit1-tk-luc reporter, luminescence; % of 3 µM dafachronic acid response; 1% of 370,000 active; activation, % at 6.8 µM;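 active = activation above the mean over all tested compounds plus 3 SD, cut at about 0.9% in these data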;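 note: 0% = DMSO-only wells and 100% = 3 µM delta7-dafachronic acid wells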
DAX1 inh-2 = blocks DAX1 repression of SF-1 activated StAR promoter; inhibition, % at 6.8 µM; 1.1% of 370,000 active; HEK293T StAR-luciferase reporter, SF-1/DAX-1 repression relief;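 active = inhibition above the mean over all tested compounds plus 3 SD, cut at about 3.6% in these data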;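 note: 0% = DAX-1 cells with DMSO and 100% = cells lacking DAX-1 with DMSO; higher inhibition means more luminescence from relief of DAX-1 repression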
hgDAF-12 ag = agonists of H. glycines DAF-12 nuclear receptor. HEK293 GAL4-hgDAF12 UAS-luciferase reporter, agonist luminescence; normalized to butyrate control. activation, % at 6.8 µM. 1.8% of 370,000 active. AID 687014;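 active = activation above a cutoff set at the mean of all screened compounds plus 3 SD, cut at about 10% in these data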;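 note: 0% = DMSO wells and 100% = sodium butyrate wells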
* = called active by the depositor; x = no result shown. Hits are enriched below; roughly 4.1% of the tested compounds scored in any of these assays.

SMILES	DAX1 inh-1	hcDAF12 agonist	ssDAF12 agonist	DAX1 inh-2	hgDAF-12 ag
COc1ccc(Cn2cc(COC(=O)NCCc3c[nH]c4ccccc34)nn2)cc1	x	-1.2	-1.4	-1.0	0.9
O=C(COC(=O)CCSc1ccc(F)cc1)NCc1ccc(F)cc1	1.4	-0.2	-0.7	-0.2	2.6
C[C@@H]1CC2=C(C(=O)OC(C)(C)O2)[C@H](c2ccc(Cl)cc2)O1	x	-1.0	-1.1	0.2	-2.1
CCOC(=O)CNC(=O)c1ccc(OCC(F)(F)F)cc1	1.5	1.3	0.1	1.9	13.1*
O=C(CSc1nnc(-c2ccccn2)n1-c1ccccc1)Nc1ccccc1-c1ccccc1	x	-2.7	-1.1	-1.4	-4.2
COc1cc(NC(=O)NC2CCCCN(Cc3cccc(Cl)c3)C2=O)cc(OC)c1 (configuration not stated)	x	-1.5	-1.2	-0.6	4.6
Cc1cc(C)c2nc(-c3ccccn3)cc(C(=O)n3cccn3)c2c1	0.3	2.6	-0.5	1.7	0.8
Nc1ccc(C(=O)c2cccs2)cn1	0.9	5.8*	0.5	0.2	3.2
Cc1cc(Nc2ccc(C)c(Br)c2)n2nc(C)nc2n1	4.4*	-0.9	-3.5	-0.3	-0.1
O=C(CSc1nnc(-c2ccc(Cl)cc2)n1-c1ccccc1)Nc1ccc(Oc2ccccc2)cc1	x	-0.7	-0.8	-1.0	0.2
O=C(NCC(c1ccco1)N1CCOCC1)c1ccc(F)c(F)c1 (configuration not stated)	0.2	-0.9	-1.0	2.7	-0.3
COc1ccc(C)cc1N(C(=O)COc1ccccc1)c1nc2ccccc2s1	2.5	6.2*	0.5	0.6	4.5
COc1ccccc1NS(=O)(=O)c1cccc(C(=O)NCC2(N3CCCCC3)CCCCC2)c1	1.3	-0.2	-0.6	4.0*	0.2
CC1CCc2sc(C(=O)NC3CCCCC3)cc2C1 (configuration not stated)	4.0	3.5	-1.0	2.2	12.1*
COc1cc(C(=O)Oc2c(OC)cc(C(=S)N3CCOCC3)cc2OC)cc(OC)c1OC	5.0*	-1.2	-1.6	0.0	-3.0
Cn1cc(Cl)c(-c2nc3ccccc3[nH]2)n1	1.2	4.4	0.1	0.9	12.0*
O=C(NCCNc1ccc([N+](=O)[O-])cc1)c1ccco1	4.5*	-1.7	-0.9	-0.8	3.2
O=S(=O)(NCCCc1ccccc1)c1ccc(Cl)cc1	-0.8	0.9	-0.7	-0.2	-3.4
COc1cc(SC)ccc1C(=O)Nc1c(C)cccc1C	0.5	-2.1	-1.7	-0.6	0.0
O=C(/C=C/c1ccc(OC2CSC2)cc1)c1ccc(Cl)cc1	2.5	5.6*	-1.2	-0.4	1.9
O=C(CN1CCOc2ccccc21)NCc1ccccc1	0.3	5.8*	0.2	-0.5	1.0
O=C(OCC(=O)c1c[nH]c2ccccc12)c1cncc(Br)c1	-0.4	3.2	0.3	2.7	3.5
Cn1c(=O)oc2cc(S(=O)(=O)N3CCN(c4ccccc4)CC3)ccc21	0.4	1.5	2.6*	0.5	1.3
CCOc1ccc(NC(=S)c2ccc3ccccc3n2)cc1	0.5	4.4	1.0*	0.1	1.6
COCC(=O)N1CCC(C(=O)NCC2COc3ccccc3O2)CC1 (configuration not stated)	x	-1.9	-0.9	0.6	-0.5
SMILES	DAX1 inh-1	hcDAF12 agonist	ssDAF12 agonist	DAX1 inh-2	hgDAF-12 ag
Cc1cc(C)nc(NC(=O)c2ccc(C)c([N+](=O)[O-])c2)n1	-0.6	-0.6	-1.0	-0.4	-0.3
COc1ccc2oc(=Nc3cccc(F)c3)c(C(N)=O)cc2c1	0.0	2.0	-0.9	1.1	9.6
O=C1c2ccccc2NC2(CCCC2)N1O	0.0	-0.6	-1.0	-0.5	1.7
CSC(=NC#N)N1CCN(C(=NC#N)SC)CC1	4.7*	-0.4	-0.1	-0.8	0.8
CCOC(=O)[C@]12CCCC=C1N(Cc1ccc(OC)cc1)C(=O)[C@@H]2CC(=O)NCc1ccc(OC)c(OC)c1	x	-2.3	-1.5	-1.4	-0.8
O=c1c2ccccc2nnn1Cc1ccc2ccccc2c1	-0.1	-0.7	-0.7	-0.8	7.3
Nc1ccc2nc(CCc3ccccc3)[nH]c2c1	1.0	2.7	-1.0	-0.2	2.1
CCOC(=O)c1cn2nc(Oc3ccc(NC(C)=O)cc3)ccc2n1	4.9*	-0.6	0.6	0.0	1.2
Cc1cc2c(cc1C)NC(=O)CC(C(F)(F)C(F)(F)C(F)(F)F)=N2	4.7*	-1.7	-0.6	-0.3	1.5
COC(=O)c1ccc(OC)c(OC2CCCC2)c1	6.3*	-0.8	-0.6	-0.3	0.6
CC(C(=O)NC1CCCc2ccccc21)N1CCN(c2ccc(F)cc2)CC1 (configuration not stated)	-2.2	2.6	-0.4	-0.8	-1.4
O=C(O)CCC(=O)N1N=C(c2ccccc2)CC1c1ccc2c(c1)OCO2 (configuration not stated)	1.5	5.7*	0.6	0.2	9.1
COc1cc2c(c(OC)c1OC)-c1ccc(SC)c(=O)cc1C(NC(=O)C(F)(F)F)CC2 (configuration not stated)	-0.2	0.8	-0.9	3.7*	-5.8
Oc1ccccc1-c1n[nH]c(=S)n1Cc1ccccc1	1.4	5.2	1.5*	0.0	-0.9
CCN(CC)c1c2c(nc3ncnn13)CCCC2	x	0.5	-1.3	-0.7	-3.5
Cc1ccc(-c2nnc(Cc3ccc([N+](=O)[O-])cc3)o2)cc1	2.2	2.8	-1.3	0.6	11.8*
O=C(NCCc1ccc(Cl)cc1)c1ccc2c(c1)OCCO2	0.7	4.6	0.1	2.4	11.1*
Cc1ccc(C(=O)N2CCC(C)CC2)cc1C	0.1	-1.2	2.2*	1.0	4.3
COc1ccc(C(=O)OCC(=O)c2c[nH]c3ccccc23)c(OC)c1	-0.5	5.4	1.7*	-1.6	7.0
Cc1c(C(=O)N2CCN(C(=O)c3ccccc3)CC2)oc2ccc(F)cc12	0.2	0.1	-1.0	-0.3	2.4
O=c1c(-c2nc3ccccc3s2)cccn1Cc1ccccc1	2.2	0.9	-0.3	1.4	11.9*
CCOC(=O)C1=C(C)Nc2nc(C)nn2C1c1ccc(OCC)c(OC)c1 (configuration not stated)	-1.7	-0.5	-0.9	-0.3	-2.7
O=C(Cc1ccccc1[N+](=O)[O-])NCc1ccncc1	0.7	5.3	1.1*	0.4	-0.4
C[C@@H]1CCN(C2CC2)S(=O)(=O)c2c(cccc2N2CC[C@@H](N(C)C)C2)O1	x	-0.5	-1.0	-0.7	0.7
Cc1cc(C)nc(Nc2ccccc2F)n1	0.7	-1.0	-1.2	-0.2	-1.6
COc1ccc(OC)c(NC(=O)COC(=O)/C=C/c2ccco2)c1	0.5	0.3	-0.9	0.0	0.0
N/C(=N\NC(=O)c1cccs1)c1cc2ccccc2oc1=O	3.5	3.1	-0.1	1.9	11.2*
COc1ccc(N2CCN(C(=O)C(=O)c3cn(CC(=O)N4CCCC4)c4ccccc34)CC2)cc1	0.4	-0.1	-0.7	-0.1	3.0
